# Source: PubChem
# rCAG RNA binder: r(CAG) repeat RNA binding | AID 651821 | inhibition, % at 3 µM | 1.3% of 370,000 active | TO-PRO-1 dye displacement fluorescence;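 active = inhibition above the plate cutoff, the mean of all test compounds on that plate plus 3 SD, cut at about 35% in these data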;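 note: 0% = DMSO alone and 100% = 100 µM mitoxantrone as full dye displacement; higher means more dye released from RNA so lower well fluorescence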
# MBD2 DNA inh: inhibitors of human MBD2 binding to methylated oligonucleotide. inhibition, % at 4.4 µM. Q9UBB5. 0.31% of 370,000 active. TR-FRET; in the data active = inhibition above about 13%
# ABHD5-PLIN5 inh: inhibitors of human ABHD5-perilipin-5 interaction | inhibition, % at 4 µM | Split G. princeps luciferase complementation, luminescence, 4 h | 0.78% of 360,000 active | Q00G26+Q8WTS1;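 active = inhibition above the mean inhibition across every tested compound plus 3 SD, cut at about 22% in these data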;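 note: 0% = DMSO only wells and the 100% control is not disclosed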
# PRMT1 inh: inhibitors of human PRMT1 | recombinant PRMT1, activity-based probe fluorescence polarization | inhibition, % at 2.79 µM | 1.3% of 370,000 active;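 active = inhibition above about 21% made by adding two undisclosed values, limit read from the data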
# Target sequence (Q99873 whole entry, looked up): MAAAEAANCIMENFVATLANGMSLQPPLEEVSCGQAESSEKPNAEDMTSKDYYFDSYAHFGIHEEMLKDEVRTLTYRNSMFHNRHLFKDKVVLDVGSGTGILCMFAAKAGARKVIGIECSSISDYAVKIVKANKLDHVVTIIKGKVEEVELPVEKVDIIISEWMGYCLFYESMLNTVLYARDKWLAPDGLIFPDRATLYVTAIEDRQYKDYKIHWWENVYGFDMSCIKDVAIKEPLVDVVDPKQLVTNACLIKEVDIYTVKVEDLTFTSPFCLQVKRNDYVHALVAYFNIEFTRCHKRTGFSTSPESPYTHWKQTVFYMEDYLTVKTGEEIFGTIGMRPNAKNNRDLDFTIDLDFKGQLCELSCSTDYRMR
# LEDGF integ inh: blocks HIV-1 LEDGF/p75-dependent DNA integration. TR-FRET IN-LEDGF/p75 DNA integration, Eu/Cy5. AID 743269. inhibition, % at 3.7 µM. 0.64% of 370,000 active;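 active = inhibition above the screen-wide mean plus 3 SD, cut at about 13% in these data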;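 note: signal is the Cy5 over europium emission ratio at 671 and 618 nm; 0% = plate median of compound wells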
# UHRF1 MBD2 ctr: UHRF1 methyl-DNA binding inhibition | Q96T88 | UHRF1 binding to methylated oligo, TR-FRET | inhibition, % at 4.4 µM | 0.75% of 370,000 active; in the data active = inhibition above about 21%;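 note: UHRF1 SRA domain binding a hemimethylated CpG hairpin DNA probe; 0% = median of test compound wells and 100% = reference inhibitor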
# PRMT1 inh conf: confirmation of human PRMT1 inhibitors; shares compounds with PRMT1 inh; recombinant His-PRMT1, activity-based probe fluorescence polarization; inhibition, % at 2.79 µM; 42% of 3,300 active;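 active = mean inhibition across replicates above the hit cutoff derived for the earlier primary screen, cut at about 22% in these data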
# * marks the source's active call; other numbers are inactive results; i = inactive; nt = not tested or not shown. Most compounds without a hit are left out; they make up all but 4.1% or so of the library.
SMILES,rCAG RNA binder,MBD2 DNA inh,ABHD5-PLIN5 inh,PRMT1 inh,LEDGF integ inh,UHRF1 MBD2 ctr,PRMT1 inh conf
CCN1CCN(c2cc(C)c3cc(NC(=S)N4CCN(c5ccccc5)CC4)ccc3n2)CC1,-3,-7,10,-6,5,-4,nt
Nc1c(C(=O)O)sc2nc(-c3ccccc3)c3c(c12)CCCC3,18,4,-10,27*,-3,2,5
CC1(O)C(=O)C2(C)C=CC1C1C(=O)N(c3ccccc3)C(=O)C12 (centres undefined),2,-3,nt,1,2,1,nt
O=C(CSc1nnc(-c2ccncc2)n1Cc1ccco1)Nc1ccccc1Cl,-1,-6,2,-1,-2,1,nt
CC(=O)N1CCc2c1cccc2S(=O)(=O)NC(CC(C)C)C(=O)Nc1ccccc1C (centres undefined),3,-2,nt,0,3,2,nt
CN(CC(=O)N1CCc2[nH]c3ccc(F)cc3c2C1)CC1OCCO1,-5,-6,nt,-1,-1,-5,nt
CC(C)(C)C1=Nn2c(nnc2-c2ccc(C(C)(C)C)cc2)SC1,-4,-3,nt,5,4,1,nt
CCCC1CCC2(CCCN2CCOC(=O)Nc2ccccc2OC)CC1 (centres undefined),nt,1,nt,-4,4,-1,nt
COc1ccc(S[C@]2(C(=O)N3CCCC3)CC(=O)N(C(=O)c3ccccc3)[C@@H]2c2ccc(OC)cc2)cc1,7,-4,nt,74*,2,6,73*
O=C(NC1CCN(Cc2ccccc2)CC1)c1cc(S(=O)(=O)N2CCOCC2)ccc1Cl,-4,-3,-7,113*,0,-3,5
CCOC(=O)c1sc(NC(=O)C(C)C)c(C#N)c1C,-3,7,-10,29*,3,2,2
Cc1cc2cc(CNC(=O)c3ccco3)ccc2n1C,15,-7,13,36*,13,0,2
O=C(CCSC1=NCCCN1)c1ccc(F)cc1,-1,7,-15,31*,-6,4,47*
OCCn1c(-c2ccc(F)cc2)csc1=Nc1ccccc1,1,2,-8,42*,-4,-3,0
COc1ccc(-c2cccc3c4c([nH]c23)[C@@H]2C[C@H]3[C@@H](C(=O)N2CC4)[C@H](C)ON3C)cc1,5,4,nt,-2,0,-3,nt
Cc1cc(C)nc(SCC(=O)c2ccc(O)c(O)c2)n1,10,1,0,49*,11,3,42*
CCCC(=O)N(c1ccc2oc(=O)sc2c1)S(=O)(=O)c1cccs1,28,2,17,85*,-1,-6,37*
CCOC(=O)CC[C@@H]1CC[C@]2(CCCN(C(=O)c3ccccc3)C2)O1,0,-3,nt,-1,-3,-3,nt
COc1ccc(CCNC(=O)C(=O)NCC2OCCN2S(=O)(=O)c2ccc(OC)cc2)cc1 (centres undefined),3,11,2,30*,-1,10,0
COC(=O)c1ccc(N)cc1O,0,0,4,0,0,-2,nt
CCCCn1c(-c2csc3ccccc23)n[nH]c1=S,3,5,-7,1,-1,-1,nt
O=C(NCc1ccccc1)N1CCN(Cc2nc3ccccc3c(=O)[nH]2)CC1,1,3,nt,0,0,1,nt
CCNC(=S)N/N=C/c1c(Cl)cccc1Cl,0,-3,-3,-3,-3,-3,nt
O=C1C=CC(=O)N1N(c1ccccc1)c1ccccc1,1,-6,10,50*,1,1,96*
c1ccc(Cn2ccc3ccc(-c4ccc5ccn(Cc6cccc(-c7ccsc7)c6)c5c4)cc32)cc1,14,-3,nt,4,0,-2,nt
O=C(Nc1cccc([N+](=O)[O-])c1)OCc1ccc2c(c1)OCO2,5,-3,nt,2,1,5,nt
O=C(O)/C=C/C(=O)Nc1cccc2c1-c1ccccc1C2=O,8,-11,-3,67*,1,-11,17
Cc1oc2c(c(=O)c1C)C(=O)CC(c1ccccc1)C2 (centres undefined),-2,-9,-7,0,-2,-2,nt
